Experimental data published in PubChem BioAssay AID686954 (Sanford-Burnham Center for Chemical Genomics, 2013).
The whole screen tested about 30,000 compounds, of which about 240 (0.8%) were called active.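 Rule for the calls: active = at 10 µM dose, at least 30% inhibition, measured as corrected fluorescence normalized to stimulator and neutral control wells; inactive = the rest.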 This excerpt belongs to a sample that is enriched for actives.

Target: Protein artemis (Homo sapiens) (UniProt Q96SD1)
Assay: blockers of Artemis DNA hairpin overhang cleavage – biochemical, fluorescence intensity, FAM/BHQ-1 hairpin substrate, primary screen (AID 686954)
Details: recombinant Artemis, quenched FAM hairpin cleavage fluorescence; at 10 µM; hits give high values

Protein artemis (Homo sapiens), sequence (Q96SD1 whole entry, looked up): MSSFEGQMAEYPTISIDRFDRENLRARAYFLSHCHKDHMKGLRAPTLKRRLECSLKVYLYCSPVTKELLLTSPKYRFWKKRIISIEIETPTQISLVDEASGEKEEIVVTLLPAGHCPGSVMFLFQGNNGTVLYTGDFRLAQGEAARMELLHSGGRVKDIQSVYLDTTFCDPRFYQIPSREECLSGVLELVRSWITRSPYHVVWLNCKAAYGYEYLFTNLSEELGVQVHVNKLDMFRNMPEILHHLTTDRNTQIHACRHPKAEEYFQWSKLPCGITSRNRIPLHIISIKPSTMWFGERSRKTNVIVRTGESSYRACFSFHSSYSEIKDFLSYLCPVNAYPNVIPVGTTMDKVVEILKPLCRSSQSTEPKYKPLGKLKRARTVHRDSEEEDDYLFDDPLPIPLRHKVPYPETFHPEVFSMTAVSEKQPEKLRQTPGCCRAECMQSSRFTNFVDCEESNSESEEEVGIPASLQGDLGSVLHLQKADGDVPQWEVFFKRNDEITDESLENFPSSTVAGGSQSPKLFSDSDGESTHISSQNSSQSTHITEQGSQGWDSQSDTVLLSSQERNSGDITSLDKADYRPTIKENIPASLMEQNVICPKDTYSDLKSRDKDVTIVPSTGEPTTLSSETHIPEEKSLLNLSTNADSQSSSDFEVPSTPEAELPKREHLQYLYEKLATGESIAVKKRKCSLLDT

inhibition, inactive:
Cc1nnc(NC(=O)CCCOc2ccccc2)s1 -2.98%
COc1ccc(CCN2C(=O)C3CC=C(C)CC3C2=O)cc1OC (stereo not drawn) -6.71%
CC(C)OC(=O)c1cc(NC(=O)C2C3CCC(O3)C2C(=O)O)cc(C(=O)OC(C)C)c1 (stereo not drawn) -5.25%
COc1ccccc1NS(=O)(=O)N(C)C 4.92%
Cc1ccccc1NC(=S)Nc1cccc([N+](=O)[O-])c1 2.56%
Cc1c(NC(=O)c2cc(-c3ccc(Cl)s3)nc3ccccc23)c(=O)n(-c2ccccc2)n1C 11.2%
CC(=O)Oc1ccc(C)cc1N1C(=O)c2ccc(C(=O)O)cc2C1=O 0.06%
COc1ccc(C(=O)Oc2cc(/C=N/NS(=O)(=O)c3ccc(C)cc3)ccc2OC)cc1 4.47%
Cc1ccsc1/C=C1\SC(N2CCOCC2)=NC1=O -5.58%
CN1CCN(S(=O)(=O)c2ccc(N3CCN(S(=O)(=O)c4cccs4)CC3)nc2)CC1 -9.36%
O=S(=O)(c1cccc2nonc12)N1CCN(c2cccc(Cl)c2)CC1 -9.46%
CCOC(=O)c1cc(C#N)c(N2CCCCC2)nc1-c1ccccc1 1.24%
O=C(/C=N/O)Nc1ccccc1 16.8%
Cc1ccc(Cn2c(NC(=O)c3ccco3)nc3ccccc32)cc1 0.73%
CCCc1ccc(OCc2ccc(C(=O)N/N=C/c3cccc([N+](=O)[O-])c3)o2)c(OC)c1 -9.45%
Cc1c(C(=O)NCc2ccccc2)cnn1-c1ccccc1 0.06%
CCOC(=O)C(=O)Nc1nc(-c2ccccc2)c(CC)s1 2.06%
CN(C)CCNC(=O)Nc1cccc(Cl)c1Cl -0.2%
CCOC(=O)C1=NNC2(c3ccc(Cl)cc3)C(=O)N(c3cc(C)cc(C)c3)C(=O)C12 (stereo not drawn) 1.03%
Cn1c(=O)c2c(n(Cc3ccccc3)c1=O)NC(=O)C2CC(=O)N1CCc2ccccc2C1 (stereo not drawn) 6.23%
CCCc1nc2sc3c(c2c(=O)n1NC(=O)CCCl)CCCC3 -7.23%
Cc1cc(C)n2nc(C(=O)NC(C)(C)C)nc2n1 -8.47%
C/C(=N\NC(=O)c1ccccc1C)c1ccc(N2CCOCC2)cc1 0.87%
CCCn1c(C)cc(C(=O)COC(=O)c2c(C)nn(-c3ccccc3)c2C)c1C 10.5%
CCn1c(COc2ccccc2)nnc1SCC(=O)Nc1ccc2c(c1)OCCO2 -7.11%
Cc1nnc(SCC(=O)NCCOc2ccc(Cl)cc2)n1-c1ccccc1 -3.78%
O=C(CN(Cc1ccccc1)C(=O)c1ccc2c(c1)OCCO2)NCc1ccc2c(c1)OCO2 -2.04%
Fc1ccc(Br)cc1/C=N/n1cnnc1 -9.95%
Cc1cccc(-n2cnc(C(=O)Nc3cccnc3)c2)n1 9.43%
COCc1cc(C)nc2sc(C(=O)NC3CCCCC3)c(N)c12 -2.12%
CCOC(=O)c1nc(N)sc1C(=O)OCC -6.13%
CC1CN(c2nc(-c3ccccc3)nnc2-c2ccccc2)CC(C)O1 (stereo not drawn) 3.23%
O=C(NC1CCC(O)CC1)c1ccc(S(=O)(=O)NCc2ccco2)cc1 (stereo not drawn) -0.49%
CC(C)C(c1nnnn1CCc1ccccc1)N1CCN(C(=O)c2ccco2)CC1 (stereo not drawn) -0.73%
O=c1c2ccccc2nc2n1C(CSc1ccc(F)cc1)CN2 (stereo not drawn) -16.9%
COc1ccc(CC(=O)Nc2nc3n(n2)C(c2ccccc2)CC(=O)N3)cc1OC (stereo not drawn) -12.5%
Cc1ccc(/C=N/NC(=O)c2sccc2OCc2ccc(F)cc2)cc1 22.2%
C=CCn1c(SCC(=O)c2c(N)n(C)c(=O)n(C)c2=O)nc2sc(CC)cc2c1=O 9.01%
CC(C)Oc1ccc(C(=O)NC(C)(C)CO)cc1 1.84%
Cc1nnc(SCc2nc3ccccc3nc2C)s1 -10.2%
CCN(Cc1ccncc1)C(=O)c1cccc(S(=O)(=O)N2CCOCC2)c1 -1.99%
O=C(Nc1ccc(-n2ccnc2P(=O)(O)c2ccccc2)cc1)c1ccccc1Br 4.42%
COc1ccc(-c2c(C(C)=O)c(C)nc3sc4c(=O)n(-c5ccc(C)cc5)nnc4c23)cc1 11.3%
O=C(N/N=C\c1ccc(-c2ccc(Cl)c(Cl)c2)o1)C(=O)N1CCCC1 10.4%
Cc1ccc(NC(=O)Nc2ccc3oc(C)nc3c2)cc1 4.51%
Cc1cc(=O)n2c3c(cccc13)CCC2 -4.67%
Cc1nn2c3ccccc3nc2n(C)c1=O 0.11%
Cn1c(CO)cnc1SCc1ccccc1 -0.47%
